Activity calls are given as the source filed them. The rule behind the calls is not given here.
Legend:
[1] = Immunotoxin (HA22) sensitization/mitigation study. Vehicle arm (PBS) (AID 1159510)
[2] = Immunotoxin (SS1P) sensitization/mitigation study. Vehicle arm (DMEM) (AID 1159513)
Potency is the fitted concentration of half-maximal effect.

SMILES | Potency [1] | Potency [2]
Fc1ccc(Cl)cc1-c1nc(Nc2ccncc2)c2nccnc2n1 | inactive | inactive
Cc1ccc(C(=O)Nc2ccc(CN3CCN(C)CC3)c(C(F)(F)F)c2)cc1C#Cc1cnc2cccnn12 | 1320 nM (active) | 6620 nM (active)
Cc1cc(Nc2nc(N[C@@H](C)c3ncc(F)cn3)ncc2Cl)n[nH]1 | inactive | inactive
Cn1c(=O)n(-c2ccc(C(C)(C)C#N)cc2)c2c3cc(-c4cnc5ccccc5c4)ccc3ncc21 | 3720 nM (active) | 33.2 nM (active)
CO[C@@H]1[C@H](N(C)C(=O)c2ccccc2)C[C@H]2O[C@]1(C)n1c3ccccc3c3c4c(c5c6ccccc6n2c5c31)C(=O)NC4 | 469 nM (active) | 1050 nM (active)
CCN(CC)CCCCNc1ncc2cc(-c3cc(OC)cc(OC)c3)c(NC(=O)NC(C)(C)C)nc2n1 | 20900 nM (active) | 20900 nM (active)
CC(C)C[C@H](NC(=O)CNC(=O)c1cc(Cl)ccc1Cl)B(O)O | 18.7 nM (active) | 118 nM (active)
CCOc1ccc(Nc2nc(-c3c(C)nc4ccccn34)cs2)cc1 | 10.5 nM (active) | 5.9 nM (active)
CNC(=O)c1cc(Oc2ccc(NC(=O)Nc3cc(C(C)(C)C)nn3-c3ccc4ncccc4c3)c(F)c2)ccn1 | 6620 nM (active) | 23500 nM (active)
O=c1[nH]c(-c2ccc(C(F)(F)F)cc2)nc2c1CSCC2 | inactive | inactive
CC(=O)Nc1ccc([C@H](C)C(=O)Nc2ncc(C(C)C)s2)cc1 | 296 nM (active) | 662 nM (active)
